# Source: PubChem BioAssay (Tox21)
# A number with no mark means an inactive call. Records with an inconclusive call do not appear. Entries that show only a call come without a potency. The source made the active and inactive calls. Unless noted, calls follow the shape of the dose curve; as a rule, active = well fitted curve in the direction sought with a large enough effect in the repeat runs; inconclusive = weak or mixed curves; inactive = no such curve, though single readings can be large; an effect the other way counts as inactive or inconclusive.
# Assays:
# [1] = qHTS assay to test for compound auto fluorescence at 535 nm (green) in HEK293 cells (AID 720680)
# [2] = qHTS assay to test for compound auto fluorescence at 460 nm (blue) in HEK293 cell free culture (AID 720681)
# In short: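 Blue fluorescence (Ex 405/Em 460 nm, triamterene-equivalent) was read immediately after pin transfer of compound or DMSO into medium (DMEM, 10% FBS) without cells.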
# [3] = qHTS assay to test for compound auto fluorescence at 535 nm (green) in HEK293 cell free culture (AID 720682)
# In short: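 Using fluorescein as calibrant, autofluorescence was quantified at 485/535 nm in cell-free DMEM containing 10% FBS after pintool addition of compound or vehicle.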
# [4] = qHTS assay to test for compound auto fluorescence at 590 nm (red) in HEK293 cell free culture (AID 720683)
# In short: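 Red-channel autofluorescence of compounds in culture medium (DMEM, 10% FBS), no cells, measured at 540/590 nm. Rose Bengal sodium is the reference fluorophore for equivalence.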
# [5] = qHTS assay to test for compound auto fluorescence at 590 nm (red) in HepG2 cell free culture (AID 720684)
# In short: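 Steps: dispense MEM/10% FBS medium, no cells; pin compound or DMSO vehicle; read red channel, Ex/Em 540/590 nm. Output given as Rose Bengal sodium equivalents.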
# [6] = qHTS assay to test for compound auto fluorescence at 460 nm (blue) in HepG2 cell free culture (AID 720685)
# In short: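 Compound (23 nL) or DMSO pinned into cell-free MEM with 10% FBS; blue fluorescence read at 405/460 nm excitation/emission, expressed as auto-fluorescence equivalency to triamterene.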
# [7] = qHTS assay to test for compound auto fluorescence at 535 nm (green) in HepG2 cell free culture (AID 720686)
# [8] = molecular target: Glucocorticoid receptor (Homo sapiens) (UniProt P04150); assay: qHTS assay to identify small molecule agonists of the glucocorticoid receptor (GR) signaling pathway (AID 720691; active = well fitted activation curve with a large enough effect in the signal ratio in the repeat runs, not every such curve was filed as active; the % refers to the signal ratio)
# In short: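 Beta-lactamase reporter activity, read as fluorescence intensity, was measured in GR-bla HeLa cells exposed to compounds for 18 h at 37 C and then loaded with LiveBLAzer B/G FRET substrate for 2 h at room temperature.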
# [9] = qHTS assay to identify small molecule antagonists of the glucocorticoid receptor (GR) signaling pathway - cell viability counter screen (AID 720693); also: nearly all actives have a fitted effect of over 55% in size
# [10] = qHTS assay for identifying genotoxic compounds that show differential cytotoxicity against isogenic chicken DT40 cell lines with known DNA damage response pathways - wild type cell line (AID 743012); also: nearly all actives have a fitted effect of over 60% in size
# In short: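 Quantitative HTS on parental DT40 cells: 40 h compound treatment at 37 C/5% CO2, with viability then determined by CellTiter-Glo luminescence. Values serve as the DNA repair-proficient reference for differential cytotoxicity.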
# [11] = qHTS assay for identifying genotoxic compounds that show differential cytotoxicity against isogenic chicken DT40 cell lines with known DNA damage response pathways - Rev3 mutant cell line (AID 743014); also: nearly all actives have a fitted effect of over 55% in size
# [12] = qHTS assay for identifying genotoxic compounds that show differential cytotoxicity against isogenic chicken DT40 cell lines with known DNA damage response pathways - Rad54/Ku70 mutant cell line (AID 743015); also: nearly all actives have a fitted effect of over 60% in size; also: potency is read from the fitted curve at half-maximal effect
# [13] = qHTS assay to identify small molecule antagonists of the androgen receptor (AR) signaling pathway - cell viability counter screen (AID 743033; also: nearly all actives have a fitted effect of over 45% in size)
# [14] = qHTS assay to identify small molecule antagonists of the androgen receptor (AR) signaling pathway using the MDA cell line - cell viability counter screen (AID 743041; also: nearly all actives have a fitted effect of over 45% in size)
# In short: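 Cells were plated at 3,000 per well and left 5 h. Compounds in DMSO were then pinned in, followed by R1881. After 16 h at 37C, CellTiter-Fluor fluorescence gave viability.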
# [15] = qHTS assay to test for compound auto fluorescence at 460 nm (blue) in HepG2 cells (AID 720687)
# In short: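 Blue-channel autofluorescence (Ex/Em 405/460 nm, triamterene-equivalent) was measured after 1 hr compound exposure at 37 C, 5% CO2. Cells were HepG2, plated overnight at 37 C in MEM plus 10% FBS.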
# [16] = molecular target: Glucocorticoid receptor (Homo sapiens) (UniProt P04150); assay: qHTS assay to identify small molecule antagonists of the glucocorticoid receptor (GR) signaling pathway (AID 720692; active = well fitted inhibition curve with a large enough effect in the signal ratio in the repeat runs, not every such curve was filed as active; the % refers to the signal ratio)
# In short: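 Fluorescence from cleaved LiveBLAzer B/G FRET substrate reports GRE-driven beta-lactamase in HeLa cells; compounds are tested against 5 nM dexamethasone (final) over 18 h at 37 C, substrate incubation 2 h at room temperature.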
# [17] = molecular target: Androgen receptor (Homo sapiens) (UniProt P10275); assay: qHTS assay to identify small molecule agonists of the androgen receptor (AR) signaling pathway (AID 743036; active = well fitted activation curve with a large enough effect in the signal ratio in the repeat runs, with a control signal flat, not every such curve was filed as active; the % refers to the signal ratio)
# In short: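 In this Tox21 qHTS, 2,000 HEK293 AR-bla cells per well were incubated with compounds for 16 h at 37C and 5% CO2. Fluorescence intensity was recorded 2 h after adding LiveBLAzer B/G FRET substrate at room temperature.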
# [18] = molecular target: Androgen receptor (Homo sapiens) (UniProt P10275); assay: qHTS assay to identify small molecule agonists of the androgen receptor (AR) signaling pathway using the MDA cell line (AID 743040; also: nearly all actives have a fitted effect of over 20% in size)
# In short: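 Cells plated, 5 h at 37C/0% CO2; compound or DMSO pinned; 16 h at 37C; ONE-Glo added; luminescence measured after 30 min at room temperature. Reporter line: MDA-kb2 with MMTV-luciferase responsive to AR and GR.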
# [19] = molecular target: Androgen receptor (Homo sapiens) (UniProt P10275); assay: qHTS assay to identify small molecule antagonists of the androgen receptor (AR) signaling pathway using the MDA cell line (AID 743042; also: nearly all actives have a fitted effect of over 55% in size)
# In short: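 Antagonist mode: compounds plus R1881 agonist added to MDA-kb2 AR-luc cells, incubated 16 h at 37C. Luciferase reporter luminescence quantified, with multiplexed CellTiter-Fluor readout for cell viability.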
# [20] = molecular target: Androgen receptor (Homo sapiens) (UniProt P10275); assay: qHTS assay to identify small molecule antagonists of the androgen receptor (AR) signaling pathway (AID 743035; active = well fitted inhibition curve with a large enough effect in the signal ratio in the repeat runs, not every such curve was filed as active; the % refers to the signal ratio)
# In short: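 Cell line: GeneBLAzer AR-UAS-bla GripTite (HEK293). Stimulus: R1881 added after compound. Exposure: 16 h, 37C, 5% CO2. Readout: LiveBLAzer B/G FRET fluorescence after 2 h at room temperature.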
# Chain of Glucocorticoid receptor (Homo sapiens) (P04150 whole entry, looked up): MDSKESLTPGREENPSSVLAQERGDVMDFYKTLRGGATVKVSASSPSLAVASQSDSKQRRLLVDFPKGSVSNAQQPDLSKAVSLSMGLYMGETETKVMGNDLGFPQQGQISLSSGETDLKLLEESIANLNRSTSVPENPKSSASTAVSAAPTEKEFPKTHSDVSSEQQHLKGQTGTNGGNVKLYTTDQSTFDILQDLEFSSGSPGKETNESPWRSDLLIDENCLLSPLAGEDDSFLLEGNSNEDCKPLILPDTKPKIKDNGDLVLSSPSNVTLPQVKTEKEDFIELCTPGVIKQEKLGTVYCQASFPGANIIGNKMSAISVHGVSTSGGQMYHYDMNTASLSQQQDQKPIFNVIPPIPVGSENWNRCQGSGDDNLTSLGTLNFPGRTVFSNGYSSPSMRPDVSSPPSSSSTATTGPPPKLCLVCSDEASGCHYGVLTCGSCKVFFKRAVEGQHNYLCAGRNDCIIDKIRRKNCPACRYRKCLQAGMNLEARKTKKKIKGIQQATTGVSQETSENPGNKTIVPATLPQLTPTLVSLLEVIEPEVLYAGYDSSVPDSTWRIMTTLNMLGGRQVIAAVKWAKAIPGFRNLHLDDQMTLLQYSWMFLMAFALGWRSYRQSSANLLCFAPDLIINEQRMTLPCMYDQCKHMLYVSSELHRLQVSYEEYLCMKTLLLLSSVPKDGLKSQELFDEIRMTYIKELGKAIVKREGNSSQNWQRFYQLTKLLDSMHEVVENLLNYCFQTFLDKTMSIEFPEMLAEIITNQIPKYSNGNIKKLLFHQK
# Chain of Androgen receptor (Homo sapiens) (P10275 whole entry, looked up): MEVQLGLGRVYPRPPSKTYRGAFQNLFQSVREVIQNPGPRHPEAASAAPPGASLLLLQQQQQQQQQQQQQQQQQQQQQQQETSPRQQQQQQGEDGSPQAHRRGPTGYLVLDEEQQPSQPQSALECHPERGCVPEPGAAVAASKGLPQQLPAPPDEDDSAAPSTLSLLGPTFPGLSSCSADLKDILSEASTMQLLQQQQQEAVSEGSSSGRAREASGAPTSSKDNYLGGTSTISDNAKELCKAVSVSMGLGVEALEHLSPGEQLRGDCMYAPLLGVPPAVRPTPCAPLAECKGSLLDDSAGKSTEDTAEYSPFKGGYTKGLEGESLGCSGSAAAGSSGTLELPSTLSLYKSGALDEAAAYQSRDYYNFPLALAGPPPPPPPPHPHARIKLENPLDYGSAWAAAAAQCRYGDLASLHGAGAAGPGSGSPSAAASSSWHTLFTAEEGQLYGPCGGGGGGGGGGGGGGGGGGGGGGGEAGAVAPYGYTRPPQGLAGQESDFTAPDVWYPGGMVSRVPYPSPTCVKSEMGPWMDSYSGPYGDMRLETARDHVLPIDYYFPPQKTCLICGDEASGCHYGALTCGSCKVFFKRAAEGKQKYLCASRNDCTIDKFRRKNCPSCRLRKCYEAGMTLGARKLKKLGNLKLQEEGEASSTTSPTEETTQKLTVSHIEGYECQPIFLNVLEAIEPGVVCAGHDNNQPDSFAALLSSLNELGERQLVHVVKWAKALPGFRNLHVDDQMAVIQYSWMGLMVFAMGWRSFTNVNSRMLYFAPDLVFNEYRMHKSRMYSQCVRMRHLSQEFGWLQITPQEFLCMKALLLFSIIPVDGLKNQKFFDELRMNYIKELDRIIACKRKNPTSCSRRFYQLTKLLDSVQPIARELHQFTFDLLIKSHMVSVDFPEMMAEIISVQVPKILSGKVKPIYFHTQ
smiles,measurement,setting,value
Cc1cccc(C)c1NC(=O)CN1CCCCCC1,outcome,[1],inactive
same,outcome,[2],inactive
same,outcome,[3],inactive
same,outcome,[4],inactive
same,outcome,[5],inactive
same,outcome,[6],inactive
same,outcome,[7],inactive
same,Potency,[8],inactive
same,outcome,[9],inactive
same,Potency,[10],inactive
same,Potency,[11],inactive
same,Potency,[12],inactive
same,outcome,[13],inactive
same,Potency,[14],inactive
C[C@]12C(=O)OC(=O)[C@H]1[C@H]1C=C[C@@H]2C1,outcome,[1],inactive
same,outcome,[2],inactive
same,outcome,[3],inactive
same,outcome,[4],inactive
same,outcome,[5],inactive
same,outcome,[6],inactive
same,outcome,[7],inactive
same,Potency,[8],inactive
same,outcome,[9],inactive
same,Potency,[10],inactive
same,Potency,[11],inactive
same,Potency,[12],inactive
same,outcome,[13],inactive
same,Potency,[14],inactive
CCOC(=O)C1CC(=O)C(=C(O)C2CC2)C(=O)C1 (stereo not given),outcome,[1],inactive
same,outcome,[2],inactive
same,outcome,[3],inactive
same,outcome,[5],inactive
same,outcome,[6],inactive
same,outcome,[7],inactive
same,outcome,[15],inactive
same,Potency,[8],inactive
same,Potency,[16],inactive
same,outcome,[9],inactive
same,Potency,[10],inactive
same,Potency,[11],inactive
CN1[C@@H]2CC[C@H]1CC(OC(=O)c1c[nH]c3ccccc13)C2 (stereo not given in full),outcome,[1],inactive
same,outcome,[2],inactive
same,outcome,[3],inactive
same,outcome,[4],inactive
same,outcome,[5],inactive
same,outcome,[6],inactive
same,outcome,[7],inactive
same,outcome,[9],inactive
same,Potency,[11],inactive
same,outcome,[13],inactive
CCC(=O)O[C@]1(C(=O)SCF)[C@H](C)C[C@H]2[C@@H]3C[C@H](F)C4=CC(=O)C=C[C@]4(C)[C@@]3(F)[C@@H](O)C[C@@]21C,"fluorescence, % of fluorescein",[1],0.0173% [at 18.6 µM]
same,"fluorescence, % of fluorescent control",[2],0.0707% [at 18.6 µM]
same,activity change,[3],0.0558% [at 18.6 µM]
same,"fluorescence, % of fluorescent control",[4],-0.193% [at 18.6 µM]
same,"fluorescence, % of Rose Bengal",[5],0.622% [at 18.6 µM]
same,"fluorescence, % of fluorescent control",[6],0.0563% [at 18.6 µM]
same,"fluorescence, % of fluorescein control",[7],0.0971% [at 18.6 µM]
same,"fluorescence, % of fluorescent control",[15],-0.137% [at 18.6 µM]
same,outcome,[9],inactive
same,Potency,[11],inactive
same,Potency,[14],inactive
CC(=O)Oc1cc(C(C)C)c(OCCN(C)C)cc1C,"fluorescence, % of fluorescein",[1],-0.013% [at 18.6 µM]
same,"fluorescence, % of fluorescent control",[2],-0.142% [at 18.6 µM]
same,activity change,[3],-0.0795% [at 18.6 µM]
same,"fluorescence, % of fluorescent control",[4],-0.128% [at 18.6 µM]
same,"fluorescence, % of Rose Bengal",[5],-0.418% [at 18.6 µM]
same,"fluorescence, % of fluorescent control",[6],-0.0726% [at 18.6 µM]
same,"fluorescence, % of fluorescein control",[7],-0.0374% [at 18.6 µM]
same,Potency,[8],inactive
same,Potency,[16],inactive
same,outcome,[9],inactive
same,Potency,[10],inactive
same,Potency,[11],inactive
same,Potency,[12],inactive
same,outcome,[13],inactive
same,Potency,[14],inactive
CC1=C2[C@H](/C=C(\C)C(=O)O)CC[C@@H](C)[C@H]2CC1,outcome,[1],inactive
same,outcome,[2],inactive
same,outcome,[3],inactive
same,outcome,[4],inactive
same,outcome,[5],inactive
same,outcome,[6],inactive
same,outcome,[7],inactive
same,outcome,[15],inactive
same,outcome,[9],inactive
same,Potency,[11],inactive
same,Potency,[12],inactive
same,outcome,[13],inactive
same,outcome,[17],inactive
same,Potency,[18],inactive
same,Potency,[14],inactive
same,outcome,[19],inactive
OC[C@H]1O[C@@H](O[C@H]2[C@H](O)[C@@H](O)[C@H](O)O[C@@H]2CO)[C@H](O)[C@@H](O)[C@H]1O,outcome,[1],inactive
same,outcome,[2],inactive
same,outcome,[3],inactive
same,outcome,[4],inactive
same,outcome,[5],inactive
same,outcome,[6],inactive
same,outcome,[7],inactive
same,Potency,[8],inactive
same,Potency,[16],inactive
same,outcome,[9],inactive
same,Potency,[10],inactive
same,Potency,[11],inactive
same,Potency,[12],inactive
same,outcome,[13],inactive
same,Potency,[20],inactive
same,outcome,[17],inactive
same,Potency,[18],inactive
same,outcome,[19],inactive
O=c1[nH]cnc2c1ncn2[C@@H]1O[C@H](CO)[C@@H](O)[C@H]1O,outcome,[1],inactive
same,outcome,[2],inactive
same,outcome,[4],inactive
same,outcome,[5],inactive
same,outcome,[6],inactive
same,outcome,[7],inactive
same,outcome,[15],inactive
same,Potency,[8],inactive
same,Potency,[16],inactive
same,Potency,[11],inactive
same,Potency,[12],inactive
same,Potency,[14],inactive
O=S(=O)(O)C(F)(F)F,outcome,[1],inactive
same,outcome,[2],inactive
same,outcome,[4],inactive
same,outcome,[5],inactive
same,outcome,[6],inactive
same,outcome,[7],inactive
same,Potency,[8],inactive
same,outcome,[9],inactive
same,Potency,[10],inactive
same,Potency,[11],inactive
same,Potency,[12],inactive
same,outcome,[13],inactive
same,Potency,[14],inactive
CCOc1ccccc1N,outcome,[1],inactive
same,outcome,[2],inactive
same,outcome,[4],inactive
same,outcome,[5],inactive
same,outcome,[6],inactive
same,outcome,[7],inactive
same,Potency,[8],inactive
same,outcome,[9],inactive
same,Potency,[11],inactive
same,Potency,[12],inactive
same,outcome,[13],inactive
same,Potency,[14],inactive
Cc1ccc(C(C)C)cc1O,outcome,[1],inactive
same,outcome,[2],inactive
same,outcome,[4],inactive
same,outcome,[5],inactive
same,outcome,[6],inactive
same,outcome,[7],inactive
same,outcome,[15],inactive
same,Potency,[8],inactive
same,Potency,[16],inactive
same,outcome,[9],inactive
same,Potency,[11],inactive
same,Potency,[12],inactive
same,Potency,[14],inactive
CC(C)C(=O)OC/C=C/c1ccccc1,outcome,[1],inactive
same,outcome,[2],inactive
same,outcome,[4],inactive
same,outcome,[5],inactive
same,outcome,[6],inactive
same,outcome,[7],inactive
same,outcome,[15],inactive
same,Potency,[8],inactive
same,outcome,[9],inactive
same,Potency,[10],inactive
same,Potency,[11],inactive
same,Potency,[12],inactive
same,outcome,[13],inactive
Cc1c(N)cccc1N,outcome,[1],inactive
same,outcome,[2],inactive
same,outcome,[4],inactive
same,outcome,[5],inactive
same,outcome,[6],inactive
same,outcome,[7],inactive
same,Potency,[8],inactive
same,Potency,[16],inactive
same,outcome,[9],inactive
same,Potency,[10],inactive
same,Potency,[12],14 µM (active)
same,outcome,[13],inactive
